Bioassay records: PubChem, National Center for Advancing Translational Sciences (NCATS)
Only a selection was taken, and hits are over-represented in it overall.
Tb PYK inh = T. brucei pyruvate kinase inhibition | Potency, µM (series often up to 76.8 µM), inactives show top-dose activity, negative = inhibition, most hits filed as inhibitors | 410,000 compounds, 0.12% hits | TbPYK enzyme, Kinase-Glo Plus ATP luminescence, 45 min | Q57TT1; note: potency is the fitted concentration of half-maximal effect; % is set by controls: 0 for no effect and ±100 for the full control effect; nearly all actives have a fitted effect of over 50% in size
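Activity of T. brucei pyruvate kinase was followed by Kinase-Glo Plus luminescence after the enzyme reacted 45 min at room temperature with 130 uM ADP (final) and substrate. Test compounds were added before ADP at multiple concentrations.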
LmPK inhibitor = LmPK (Leishmania mexicana) enzyme inhibition; Q27686; purified LmPK, Kinase-Glo ATP luminescence, 1 h; Potency, µM (titrated, usually from 57.5 µM), for inactives: at the highest dose activity change, negative = inhibition, hits mostly inhibitors; 290,000 compounds, 0.37% hits; note: potency is the fitted concentration of half-maximal effect; % is set by controls: 0 for no effect and ±100 for the full control effect
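In 50 mM imidazole pH 7.2 with 7 mM MgCl2, LmPK (0.1 nM) turned over PEP (0.5 mM) and ADP (0.1 mM) for 1 h at room temperature. Luciferase read-out of ATP.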
Sm TGR inh = inhibitors of Schistosoma mansoni thioredoxin glutathione reductase; Q962Y6; purified TGR, DTNB reduction, TNB absorbance 405 nm; Potency, µM (highest dose often 114 µM), without a hit: top-dose activity change, negative = inhibition, actives largely listed as inhibitors; 360,000 compounds, 3% hits; AID 485364; note: potency is the fitted concentration of half-maximal effect; % is set by controls: 0 for no effect and ±100 for the full control effect; nearly all actives have a fitted effect of over 60% in size
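TGR 20 nM + NADPH 100 uM (dispensed conc.), cpd preinc 15 min RT; start with NADPH (500 uM addition) then DTNB (15 mM addition). Kinetic TNB absorbance, 405 nm filter. Four-parameter Hill fit across titration.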
CHX counter = affects cycloheximide protein synthesis inhibition readout, counter-screen; cell reporter, cycloheximide protein synthesis inhibition counterscreen; max response, %; 300,000 compounds, 12% hits; in the data active = max response mostly above about 13%, no sharp cut-off; inactive = mostly below about 14%; note: read at 38.3 µM for the half of the compounds with a filed dose; 0% is about no effect
Shiga toxin inh = Shiga toxin inhibition; Vero cells, Shiga toxin protein synthesis inhibition reporter; 290,000 compounds, 9.2% hits; inhibition, % at 38.7 µM; AID 2315; in the data active = inhibition mostly above about 28%, no sharp cut-off; inactive = mostly below about 43%; note: 0% is about no effect
Giardia FBPA inh = Giardia lamblia aldolase inhibition | A8B2U2 | purified Giardia FBPA | Potency, µM (titrated, usually from 59.6 µM), inactives show at the top dose activity, negative = inhibition, hits mostly inhibitors | 290,000 compounds, 0.71% hits | AID 2451; note: potency is the fitted concentration of half-maximal effect; % is set by controls: 0 for no effect and ±100 for the full control effect; nearly all actives have a fitted effect of over 55% in size
Target sequence (A8B2U2 whole entry, looked up): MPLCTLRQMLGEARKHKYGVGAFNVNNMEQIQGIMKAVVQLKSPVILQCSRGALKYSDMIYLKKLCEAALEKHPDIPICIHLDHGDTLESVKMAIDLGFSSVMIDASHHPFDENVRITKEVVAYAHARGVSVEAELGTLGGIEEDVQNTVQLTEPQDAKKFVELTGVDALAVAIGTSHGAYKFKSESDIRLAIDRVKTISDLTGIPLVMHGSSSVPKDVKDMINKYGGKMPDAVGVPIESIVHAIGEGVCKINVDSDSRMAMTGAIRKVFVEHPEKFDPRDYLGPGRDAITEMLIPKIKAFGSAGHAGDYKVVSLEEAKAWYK
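40 nM FBPA preincubated 10 min at RT with compound (up to 57.5 uM final), then substrate plus GAPDH/TPI/NAD/arsenate coupling and diaphorase/resazurin added. Fluorescence read after 20 min at RT, 525/598 nm.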
Starred values were filed as active, the others as inactive; ? = inconclusive; · = no result given; [ ] = dose if it differs, or a comment. Unless noted, calls come from the whole dose curve; as a rule, active = well fitted curve in the direction sought with a large enough effect; inconclusive = small, poorly fitted or top-dose-only effect, or another doubt; inactive = no such curve, though single readings can be large; an effect the other way counts as inactive or inconclusive.

SMILES	Tb PYK inh	LmPK inhibitor	Sm TGR inh	CHX counter	Shiga toxin inh	Giardia FBPA inh
Cc1ccc(CONC(=O)c2cccc([N+](=O)[O-])c2)cc1	3%	·	-23%	·	·	·
C[C@H](N)C(=O)O	·	·	·	·	·	3%
COc1ccccc1C(=O)NNC(=O)c1cccc(Br)c1	2%	-2%	2%	35*	·	-16%
N#Cc1ccccc1NC(=O)c1ccc(-c2ccccc2Cl)o1	0%	-1%	8%	30*	123*	4%
CC#CC[C@@H](C)[C@@H](O)/C=C/[C@H]1[C@H]2c3cccc(CCCC(=O)O)c3O[C@H]2C[C@@H]1O	-3%	·	·	·	·	·
N#Cc1nc(-c2cccs2)oc1NCC1CCCO1 (stereo not given)	-8%	-1%	3%	9.3*	11	0%
Nc1nc2c(-c3ccc(Br)cc3)nnn2c2ccccc12	-4%	-5%	0%	49*	96*	2%
COC(=O)c1c(NC(=O)C(C)(C)C)sc2c1C(C(=O)OC)CC2 (stereo not given)	-8%	7%	32µM*	-6	-2	·
CCOC(=O)c1cnc2c(ccc3ccccc32)c1N	-4%	1%	-21%	34*	·	-2%
Cc1cc(N/N=C/c2ccc(O)c(C)c2O)nc(-c2ccccc2O)n1	-16%	0%	-3%	25*	32	0%
Cc1cc(C)nc(SCc2nc3ncccn3c2Br)n1	5%	-8%	-1%	-6	6	-16%
COc1c(C)cccc1C(=O)NC(=S)Nc1ccccc1N1CCCC1	-7%	-1%	?	30*	12	·
CN(C)c1ccc(C=NNC(=O)c2cccnc2)cc1	-5%	·	·	·	·	·
COc1cc(C=C2C(=O)NC(=O)NC2=O)ccc1O	?	-7%	-21%	-3	-5	-14%
CCOC(=O)N1CCN(C(=O)c2ccc(CS(=O)(=O)c3ccccc3OC)o2)CC1	-14%	2%	0%	18	26	0%
COc1ccccc1CCNC(=O)c1nc(-c2cccs2)no1	-3%	3%	11%	29*	67*	-20%
CC1CCCCC1NC(=O)/C=C/c1nc2ccccc2s1 (stereo not given)	-5%	1%	-6%	30*	76	0%
Cn1c(=O)c(-c2cc(F)cc(F)c2)nc2cnc(Oc3ccccc3)nc21	2%	·	·	·	·	5%
CCCC(c1nnnn1C1CCCCC1)N1CCN(C2CCCC2)CC1 (stereo not given)	-8%	4%	-23%	-6	-12	-12%
Cn1c(/C=N/O)nc2ccccc21	1%	-1%	-22%	12	19	?
O=C(N/N=C1/CC2C=CCC12)c1ccc(Br)o1 (stereo not given)	-6%	1%	-1%	74*	75*	-13%
Brc1c(CSc2nc3ccccc3o2)nc2ncccn12	4%	-7%	-5%	40*	58	-10%
COc1ccc(CC(=O)NNc2ncnc3c2cnn3-c2ccc(C)cc2)cc1	-1%	4%	-1%	-1	-4	7%
CCN1C(=O)c2ccccc2S(=O)(=O)c2ccc(C(=O)NCc3ccc(C)cc3)cc21	-13%	·	-1%	·	·	·
Cc1ccc(-n2c(=S)[nH]c3nc4c(cc3c2=O)COC(C)(C)C4)cc1	0%	0%	9%	-1	-3	-6%
SMILES	Tb PYK inh	LmPK inhibitor	Sm TGR inh	CHX counter	Shiga toxin inh	Giardia FBPA inh
CN(C)Cc1c(O)ccc2ccccc12	-1%	5%	1.1µM*	1	18	-22%
CCN(c1ccccc1)C(CNS(=O)(=O)c1ccccc1)c1ccccc1 (stereo not given)	1%	·	-5%	·	·	·
CN(C)CCNC(=S)Nc1ccc(-c2nc3ccccc3[nH]2)cc1	-15%	-4%	-8%	46*	122*	0%
Cn1c(SCC(=O)NCc2ccco2)nc2ccccc2c1=O	2%	-2%	0%	7	73*	8%
Cc1nc(NC(=O)c2ccc(OCC(C)C)cc2)sc1Cc1ccc2c(c1)OCO2	6%	0%	-2%	19*	30*	0%
CN1C[C@@H]2[C@@H]3C(=O)N(Cc4ccccc4)C(=O)[C@@H]3[C@](Cc3ccccc3)(C1=O)N2C(=O)c1ccc(C(F)(F)F)cc1	-4%	·	·	·	·	·
Cc1ccc(NC(=O)CCS(=O)(=O)c2ccc(Br)cc2)nc1	?	-6%	16µM*	-4	6	2%
O=C(Nc1nc2ccc(F)cc2s1)c1nc(S(=O)(=O)Cc2ccccc2F)ncc1Cl	6%	·	?	·	·	·
Cc1cc(C(=O)CSc2cccc[n+]2[O-])c(C)n1-c1ccc(OC(F)F)cc1	1%	-3%	1%	54*	59*	-6%
C=CCNc1nc(Nc2ccccc2F)nc(OCC)n1	-2%	-3%	5%	47*	123*	3%
CC1Oc2ccccc2N(Cc2cccc(F)c2)C1=O (stereo not given)	-4%	7%	89µM*	-2	-11	4%
O=C(CCNc1ccccc1)c1cccc([N+](=O)[O-])c1	3%	0%	0.45µM*	15	10	-4%
CCOC(=O)c1sc(NC(=O)c2ccc(Br)o2)cc1C	2%	-14%	-4%	47*	124*	-10%
CN(C)/C=N/C(=S)Nc1ccc(Cl)cc1Cl	1%	-4%	·	57*	74*	-6%
O=C(CCCn1cncn1)N1CCCC(Nc2ccc(F)cc2)C1 (stereo not given)	-8%	-1%	0%	9	-6	·
COc1ccc(NC(=O)c2c(N)no[n+]2[O-])c(OC)c1	0%	2%	3%	9	-13	0%
COc1ccccc1-c1noc(-c2ccc(NCCc3ccccc3)c([N+](=O)[O-])c2)n1	-4%	·	-3%	·	·	·
COCCOC1CCN(C(=O)c2cc(COc3ccc(F)cc3F)on2)CC1	7%	4%	-5%	23*	75	-5%
COc1cc(/C=N/n2nnnc2N)cc(Cl)c1OC	0%	·	·	·	·	·
NCCCC(N)CC(=O)NCC1NC(=O)C(CO)NC(=O)C(N)CNC(=O)C(C2CCN=C(N)N2)NC(=O)/C(=C/NC(N)=O)NC1=O (stereo not given)	2%	·	·	·	·	·
CCc1ccc2ncc(S(=O)(=O)c3ccc(Cl)cc3)c(N3CCN(CC)CC3)c2c1	-2%	·	-2%	·	·	·
C/C(=N\N1CCN(c2ccc(Cl)cc2)CC1)c1cccc([N+](=O)[O-])c1	1%	1%	5%	-2	-6	1%
CC(C)(CO)[C@H](O)C(=O)NCCC(=O)O	·	·	·	·	·	-2%[21.7 µM]
O=S(=O)(NCC(c1cccs1)S(=O)(=O)c1ccccc1)c1ccc(F)cc1 (stereo not given)	5%	·	0.5µM*	·	·	·
S=C(NCCc1ccccc1)Nc1cnc2ccccc2c1	-7%	1%	?	31*	61*	-2%
